Experimental data reported in PubChem BioAssay.
Calls of active or inactive are those of the source.

Experiments:
[1] = E. coli DRC41 culture turbidity changes, primary screen, E. coli filamentation inducer project, strain DRC41, OD650, 48 h (AID 1152);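 note: E. coli MC1000 strain DRC41 lacking acrAB efflux pump and sulA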; settings: E. coli DRC41 (acrAB sulA), higher = more signal, called active from +8 up or from −8 down
[2] = small-molecule binders of probe aLefty1, primary screen, biochemical, small-molecule microarray, 635/667 nm fluorescence (AID 1153); settings: higher = more signal;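 note: score merges spot fluorescence with signal-to-noise ratio from the scanned slide images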
[3] = PSAC antagonists in infected red cells, primary screen, cell-based, P. falciparum Indochina, OD700, 1 h (AID 1154); settings: P. falciparum Indochina infected RBC osmotic lysis, higher = more signal, called active from +8 up or from −8 down
[4] = PSAC antagonists in infected red cells, primary screen, cell-based, P. falciparum Indochina, OD700, 2 h (AID 1155);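 note: lysis reports solute entry through the parasite surface anion channel PSAC; channel blockers reduce lysis of infected cells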; settings: P. falciparum Indochina infected erythrocytes, osmotic lysis OD700; higher = more signal, called active from +8 up or from −8 down
[5] = osmotic lysis modulators in infected erythrocytes, primary screen, PSAC antagonist project, cell-based, P. falciparum Indochina, OD700, 3 h (AID 1156); settings: higher = more signal, called active from +8 up or from −8 down
[6] = PSAC antagonists in infected red cells, primary screen, cell-based, P. falciparum Indochina, OD700, 18 h (AID 1157); settings: P. falciparum Indochina infected erythrocytes, osmotic lysis OD700, 18 h; higher = more signal, called active from +8 up or from −8 down
[7] = modulators of S6 phosphorylation in cells, primary screen, cell-based, A549, cytoblot, luminescence, serum-stimulated (AID 1158); settings: A549 phospho-S6 cytoblot, 5 h, higher = more signal;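 note: serum-stimulated A549 lung adenocarcinoma cells; signal is phosphorylated S6 detected by cytoblot immunostaining with HRP secondary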
[8] = biological target: NADPH oxidase 2 (Homo sapiens) (UniProt P04839); test: NOX2-dependent H2O2 signal modulators, primary screen, NOX inhibitor project, cell-based, HEK293-NOX2, PMA-stimulated, Amplex Red fluorescence (AID 1159); settings: 45 min, higher = more signal, called active from +8 up or from −8 down; note: test concentration not given here
NADPH oxidase 2 (Homo sapiens), sequence (P04839 whole entry, looked up): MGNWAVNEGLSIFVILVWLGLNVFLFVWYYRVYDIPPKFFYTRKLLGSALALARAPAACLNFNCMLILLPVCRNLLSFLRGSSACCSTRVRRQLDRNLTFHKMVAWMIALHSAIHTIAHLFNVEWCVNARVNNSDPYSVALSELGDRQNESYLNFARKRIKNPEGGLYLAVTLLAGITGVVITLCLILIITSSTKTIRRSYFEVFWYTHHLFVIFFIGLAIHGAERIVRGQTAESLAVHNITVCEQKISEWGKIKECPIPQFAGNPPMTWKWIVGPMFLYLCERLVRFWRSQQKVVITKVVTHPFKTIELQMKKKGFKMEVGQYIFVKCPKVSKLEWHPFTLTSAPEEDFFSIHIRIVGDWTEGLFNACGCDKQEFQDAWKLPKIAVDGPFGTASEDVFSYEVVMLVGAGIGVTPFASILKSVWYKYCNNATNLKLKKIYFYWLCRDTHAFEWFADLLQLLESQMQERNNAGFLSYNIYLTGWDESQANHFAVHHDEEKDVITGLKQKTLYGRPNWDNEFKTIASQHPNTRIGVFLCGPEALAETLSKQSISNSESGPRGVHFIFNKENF

[9] = biological target: NADPH oxidase 4 (Homo sapiens) (UniProt Q9NPH5); test: NOX4-dependent H2O2 signal modulators, primary screen, NOX inhibitor project, cell-based, HEK293-NOX4, tetracycline-induced, Amplex Red fluorescence (AID 1160); settings: 45 min, higher = more signal, called active from +8 up or from −8 down
NADPH oxidase 4 (Homo sapiens), sequence (Q9NPH5 whole entry, looked up): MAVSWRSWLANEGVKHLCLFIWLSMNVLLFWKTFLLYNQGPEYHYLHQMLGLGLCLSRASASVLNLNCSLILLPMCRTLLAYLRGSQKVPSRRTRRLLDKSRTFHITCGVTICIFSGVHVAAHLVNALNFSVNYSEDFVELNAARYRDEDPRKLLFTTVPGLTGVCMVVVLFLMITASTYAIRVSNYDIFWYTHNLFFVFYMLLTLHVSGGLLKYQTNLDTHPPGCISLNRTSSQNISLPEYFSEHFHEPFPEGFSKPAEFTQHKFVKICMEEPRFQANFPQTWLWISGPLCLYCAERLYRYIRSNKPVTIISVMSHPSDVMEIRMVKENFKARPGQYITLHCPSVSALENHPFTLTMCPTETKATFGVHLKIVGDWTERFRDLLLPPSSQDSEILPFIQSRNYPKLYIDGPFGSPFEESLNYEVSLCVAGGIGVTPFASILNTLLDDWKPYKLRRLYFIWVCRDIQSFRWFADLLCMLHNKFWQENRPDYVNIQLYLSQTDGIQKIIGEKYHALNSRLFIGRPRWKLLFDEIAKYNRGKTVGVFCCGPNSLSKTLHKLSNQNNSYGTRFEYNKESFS

[10] = biological target: NADPH oxidase 5 (Homo sapiens) (UniProt Q96PH1); test: NOX5-dependent H2O2 signal modulators, primary screen, NOX inhibitor project, cell-based, HEK293-NOX5, Amplex Red fluorescence (AID 1161); settings: HEK293-NOX5, ionomycin, 45 min, higher = more signal
NADPH oxidase 5 (Homo sapiens), sequence (Q96PH1 whole entry, looked up): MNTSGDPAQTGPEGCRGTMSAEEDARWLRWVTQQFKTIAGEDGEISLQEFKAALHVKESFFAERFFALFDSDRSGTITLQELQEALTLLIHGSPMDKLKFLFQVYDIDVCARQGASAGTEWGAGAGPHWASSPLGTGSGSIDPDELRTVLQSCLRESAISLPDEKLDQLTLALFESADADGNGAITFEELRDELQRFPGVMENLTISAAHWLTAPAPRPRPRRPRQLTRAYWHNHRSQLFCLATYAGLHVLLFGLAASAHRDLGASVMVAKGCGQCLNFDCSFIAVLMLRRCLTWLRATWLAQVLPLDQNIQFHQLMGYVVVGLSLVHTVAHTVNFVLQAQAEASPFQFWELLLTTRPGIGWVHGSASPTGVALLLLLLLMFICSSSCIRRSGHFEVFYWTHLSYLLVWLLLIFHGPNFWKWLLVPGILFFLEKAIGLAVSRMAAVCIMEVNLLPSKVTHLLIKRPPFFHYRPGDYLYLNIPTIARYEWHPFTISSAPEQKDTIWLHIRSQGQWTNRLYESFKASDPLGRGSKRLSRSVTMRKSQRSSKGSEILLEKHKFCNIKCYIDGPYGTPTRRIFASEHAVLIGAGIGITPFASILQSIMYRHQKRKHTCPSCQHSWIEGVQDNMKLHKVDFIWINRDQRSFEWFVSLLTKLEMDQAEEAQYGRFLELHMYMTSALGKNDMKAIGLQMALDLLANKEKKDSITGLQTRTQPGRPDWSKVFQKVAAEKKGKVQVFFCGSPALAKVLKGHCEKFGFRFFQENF

SMILES	z-score [1]	composite z-score [2]	z-score [3]	z-score [4]	z-score [5]	z-score [6]	z-score [7]	z-score [8]	z-score [9]	z-score [10]
O=c1oc(-c2ccccc2)nc2cc(Br)ccc12	0.311 (inactive)	-0.0099	3.27 (inactive)	0.635 (inactive)	-1.02 (inactive)	0.845 (inactive)	-0.29	0.377 (inactive)	-0.138 (inactive)	-0.291
COc1ccc([Si](C)(C)[C@H]2[C@H](CCn3cc(CCO)nn3)O[C@@]3(C(=O)N(Cc4ccc(N5CCOC5=O)cc4)c4ccccc43)[C@@H]2C)cc1	0.176 (inactive)	0.308	33.4 (active)	34.8 (active)	2.62 (inactive)	6.01 (inactive)	0.711	-0.564 (inactive)	2.16 (inactive)	-0.419
COC(=O)c1ccc(OC)c(/C=C\CC(OC(C)=O)c2ccccc2)c1 (stereo not given)	0.0491 (inactive)	-0.795	8.02 (active)	0.898 (inactive)	-0.358 (inactive)	0.303 (inactive)	-0.0878	0.0248 (inactive)	0.415 (inactive)	-1.65
CCOC(=O)C1=CC[C@@H](c2ccccc2)N(S(=O)(=O)c2ccc(C)cc2)[C@H]1C(=O)OCC	-0.488 (inactive)	0.632	3.81 (inactive)	1.17 (inactive)	-0.54 (inactive)	0.583 (inactive)	-0.338	0.439 (inactive)	-1.45 (inactive)	-0.75
COc1ccc(C(=O)Nc2cccc(CN3C(=O)[C@@]4(O[C@@H](CCn5cc(CCO)nn5)[C@H]([Si](C)(C)c5ccc(OC)cc5)[C@H]4C)c4ccccc43)c2)cc1	-2.23 (inactive)	0.223	13.4 (active)	2.74 (inactive)	0.318 (inactive)	1.26 (inactive)	-0.782	-3.75 (inactive)	-0.389 (inactive)	2.37
COCCOC(=O)N1C(=O)[C@@]2(c3cc(C#CCNC(N)=O)ccc31)[C@H](c1ccc(OCCO)cc1)N1[C@H](c3ccccc3)[C@H](c3ccccc3)OC(=O)[C@H]1[C@@H]2C(=O)N1CCc2cc(OC)c(OC)cc2C1	0.506 (inactive)	0.308	3.71 (inactive)	1.89 (inactive)	0.523 (inactive)	1.15 (inactive)	0.307	1.89 (inactive)	1.09 (inactive)	0.284
O=C(NCc1ccccc1)[C@]1(CCS(=O)(=O)c2ccccc2)N=C(c2ccc(OCCCO)cc2)O[C@@H]1c1ccccc1	0.673 (inactive)	-0.345	24 (active)	6.86 (inactive)	1.85 (inactive)	1.45 (inactive)	-0.402	0.0459 (inactive)	0.902 (inactive)	0.242
COc1ccc(CCNC(=O)[C@@]2(c3ccc([N+](=O)[O-])cc3)CC(=O)N(CC34CC5CC(CC(C5)C3)C4)[C@@H]2c2ccc(CO)cc2)cc1	0.0305 (inactive)	0.155	4.6 (inactive)	0.522 (inactive)	3.14 (inactive)	-0.24 (inactive)	2	-0.956 (inactive)	-4.54 (inactive)	-3.97
CC(C)NC(=O)[C@@]1(Cc2ccccc2I)c2ccccc2C(=O)N(Cc2ccccc2)[C@H]1c1ccc(CO)cc1	-0.668 (inactive)	0.018	4 (inactive)	0.644 (inactive)	1.19 (inactive)	0.374 (inactive)	-0.0212	1.32 (inactive)	1.07 (inactive)	0.909
COCCOC(=O)N1C(=O)[C@@]2(c3ccccc31)[C@H](C(=O)NC[C@H](O)c1ccccc1)[C@H]1C(=O)O[C@H](c3ccccc3)[C@H](c3ccccc3)N1[C@@H]2c1ccc(OCCO)cc1	1.32 (inactive)	-0.496	3.97 (inactive)	1.89 (inactive)	0.968 (inactive)	0.999 (inactive)	0.29	0.463 (inactive)	1.13 (inactive)	-0.739
O=C1OCCC=C[C@H]2OC34C=CCN(Cc5ccccc5)C(=O)[C@H]3N(CCCO)C(=O)[C@@H]4C12 (stereo not given in full)	2.94 (inactive)	-0.101	0.64 (inactive)	-0.306 (inactive)	0.739 (inactive)	-0.996 (inactive)	0.84	-1.96 (inactive)	-2.93 (inactive)	-3.28
COc1c(C)cc(-c2cc3c(c(-c4ccc(Oc5ccccc5)cc4)n2)[Si](C(C)C)(C(C)C)OC3)cc1C	-1.42 (inactive)	0.13	0.219 (inactive)	0.603 (inactive)	0.392 (inactive)	0.63 (inactive)	-0.817	-0.445 (inactive)	0.722 (inactive)	-0.958
C=CCC(OC(C)=O)[C@@H]1[C@@H](N(Cc2ccc(-c3ccccc3)cc2)C(=O)Cc2ccc(F)cc2)c2cc(OCCCO)ccc2N1C(=O)c1ccc2ccccc2n1 (stereo not given in full)	1.51 (inactive)	0.22	0.879 (inactive)	1.19 (inactive)	-0.385 (inactive)	0.505 (inactive)	0.374	-0.632 (inactive)	0.631 (inactive)	1.95
O=C1O[C@H](c2ccccc2)[C@H](c2ccccc2)N2[C@H]1[C@@H](C(=O)N1CCN(c3ncccn3)CC1)[C@]1(C(=O)Nc3ccccc31)[C@H]2c1ccc(OCCO)cc1	2.64 (inactive)	-0.0221	7.83 (inactive)	0.395 (inactive)	0.81 (inactive)	-1.32 (inactive)	2.11	0.192 (inactive)	-1.33 (inactive)	-2.84
Cc1ccc(S[C@]2(C(=O)NCC(C)C)CC(=O)N(Cc3ccccc3)[C@@H]2c2ccc(CO)cc2I)cc1	-0.668 (inactive)	0.0597	10.6 (active)	1.16 (inactive)	0.448 (inactive)	0.598 (inactive)	-0.36	1.09 (inactive)	-2.23 (inactive)	0.489
COC(=O)c1ccc(C(O)C2C=CC3C(=O)N(C)C(=O)C3N2NC(=O)OC(C)(C)C)o1 (stereo not given)	-1.31 (inactive)	0.0622	0.146 (inactive)	0.52 (inactive)	-0.46 (inactive)	0.533 (inactive)	-0.785	-0.786 (inactive)	-0.929 (inactive)	0.396
CN1C(=O)C2C(C1=O)C1C=C(CCCO)C2C(c2cccs2)N1C (stereo not given)	0.325 (inactive)	-0.274	1.52 (inactive)	0.326 (inactive)	1.31 (inactive)	0.181 (inactive)	-0.519	0.108 (inactive)	0.378 (inactive)	1.22
C=CCNC(=O)[C@@H]1[C@H]2C(=O)O[C@H](c3ccccc3)[C@H](c3ccccc3)N2[C@H](c2ccccc2OCCO)[C@@]12C(=O)Nc1ccc(C#CC3=CCCCC3)cc12	1.51 (inactive)	0.454	1.78 (inactive)	-0.144 (inactive)	-0.458 (inactive)	0.0442 (inactive)	2.36	0.646 (inactive)	-1.35 (inactive)	-4.4
CCOC(=O)C[C@H]1[C@H](OC(=O)c2ccccc2-c2ccccc2)[C@@H](NC(=O)Cc2ccc(OC)cc2)c2cc(OCCCO)ccc2N1C(=O)c1ccccc1	-1.14 (inactive)	-0.0877	1.57 (inactive)	0.316 (inactive)	0.432 (inactive)	0.208 (inactive)	-0.127	1.02 (inactive)	1.15 (inactive)	-0.26
CC(C)c1ccc(NN2C(C(O)c3ccc(N(C)C)cc3)C=CC3C(=O)N(c4ccccc4)C(=O)C32)cc1 (stereo not given)	-0.448 (inactive)	0.544	1.72 (inactive)	1.05 (inactive)	0.655 (inactive)	1.32 (inactive)	-0.183	-1.14 (inactive)	-0.983 (inactive)	-2.39
CN(C)CCCCCCNC(=O)[C@H]1C[C@H]2C(=O)N[C@@H](CCCCN)C(=O)N2[C@H]1c1ccc(O)cc1	-0.261 (inactive)	2.82	-0.294 (inactive)	0.155 (inactive)	-0.844 (inactive)	0.303 (inactive)	0.169	0.418 (inactive)	-0.145 (inactive)	0.887
CC(C)(C)N1CC=CC23O[C@@H]4/C=C\CCCOC(=O)C4[C@H]2C(=O)N(CCO)[C@@H]3C1=O (stereo not given in full)	0.583 (inactive)	-0.552	0.806 (inactive)	1.01 (inactive)	0.17 (inactive)	0.603 (inactive)	-0.495	1.58 (inactive)	0.0377 (inactive)	2.17
CCCCC(CC)C(O)C1C=CC2C(=O)N(c3ccccc3)C(=O)C2N1Nc1ccccc1 (stereo not given)	-1.61 (inactive)	0.448	1.1 (inactive)	-0.627 (inactive)	2.18 (inactive)	-1.72 (inactive)	1.14	-2.98 (inactive)	-5.21 (inactive)	-5.76
COC(=O)C[C@H]1O[C@]2(C(=O)N(Cc3ccccc3)c3ccc(NC(C)=O)cc32)[C@@H](C)[C@@H]1[Si](C)(C)c1ccc(OC)cc1	-0.202 (inactive)	-0.179	2.19 (inactive)	0.984 (inactive)	0.659 (inactive)	0.304 (inactive)	0.186	-0.0156 (inactive)	0.288 (inactive)	2.89
CC(C)CNC(=O)[C@@]1(c2ccc([N+](=O)[O-])cc2)CC(=O)N(CC23CC4CC(CC(C4)C2)C3)[C@@H]1c1ccc(CO)cc1I	-0.998 (inactive)	-0.0114	17.2 (active)	3.11 (inactive)	2.73 (inactive)	1.41 (inactive)	-0.472	2 (inactive)	-1.12 (inactive)	1.75
Cc1ccc(S[C@]2(C(=O)NC3CC3)CC(=O)N(Cc3ccccc3)[C@@H]2c2ccc(CO)cc2)cc1	-0.485 (inactive)	0.106	1.28 (inactive)	0.216 (inactive)	-0.552 (inactive)	-0.331 (inactive)	0.0262	-0.106 (inactive)	1.09 (inactive)	0.997
